B1: unnamed (peptide)
chain: KMSRSPPRPPSLKII

target: ScBbc1; test: SPOT peptide array binding signal intensity (averaged, normalized) (arbitrary units (background-subtracted, floor 0; scale differs between SH3 domains)); higher = stronger binding of the SH3 domain to the peptide
Procedure, shortened: (§1)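 Peptides were synthetic 15-mers on cellulose membranes, with every cysteine replaced by serine. They were incubated overnight at 4°C with GST-SH3 domains from four yeast species at 10 μg/ml in TBS-based blocking buffer. Binding signal, the replicate-averaged normalized and background-subtracted spot intensity, is in arbitrary units that differ between domains.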

Row | Binder | SPOT peptide array binding signal intensity
1 | B1 | 69.5

target: ScBem1-D1; test: as above
Procedure, shortened: as §1

Row | Binder | SPOT peptide array binding signal intensity
2 | B1 | 8

target: ScBzz1-D1; test: as above
Procedure, shortened: as §1

Row | Binder | SPOT peptide array binding signal intensity
3 | B1 | 57

target: ScBzz1-D2; test: as above
Procedure, shortened: as §1

Row | Binder | SPOT peptide array binding signal intensity
4 | B1 | 25.5

target: ScCyk3; test: as above
Procedure, shortened: as §1

Row | Binder | SPOT peptide array binding signal intensity
5 | B1 | 5

target: ScFus1; test: as above
Procedure, shortened: as §1

Row | Binder | SPOT peptide array binding signal intensity
6 | B1 | 463

target: ScHof1; test: as above
Procedure, shortened: as §1

Row | Binder | SPOT peptide array binding signal intensity
7 | B1 | 0.75

target: ScHse1; test: as above
Procedure, shortened: as §1

Row | Binder | SPOT peptide array binding signal intensity
8 | B1 | 99.5

target: ScLsb1; test: as above
Procedure, shortened: as §1

Row | Binder | SPOT peptide array binding signal intensity
9 | B1 | 39.8

target: ScLsb2; test: as above
Procedure, shortened: as §1

Row | Binder | SPOT peptide array binding signal intensity
10 | B1 | 18

target: ScLsb3; test: as above
Procedure, shortened: as §1

Row | Binder | SPOT peptide array binding signal intensity
11 | B1 | 742

target: ScLsb4; test: as above
Procedure, shortened: as §1

Row | Binder | SPOT peptide array binding signal intensity
12 | B1 | 142

target: ScMyo3; test: as above
Procedure, shortened: as §1

Row | Binder | SPOT peptide array binding signal intensity
13 | B1 | 142

target: ScMyo5; test: as above
Procedure, shortened: as §1

Row | Binder | SPOT peptide array binding signal intensity
14 | B1 | 47.2

target: ScNbp2; test: as above
Procedure, shortened: as §1

Row | Binder | SPOT peptide array binding signal intensity
15 | B1 | 2300

target: ScPex13; test: as above
Procedure, shortened: as §1

Row | Binder | SPOT peptide array binding signal intensity
16 | B1 | 464

target: ScRvs167; test: as above
Procedure, shortened: as §1

Row | Binder | SPOT peptide array binding signal intensity
17 | B1 | 123

target: ScSho1; test: as above
Procedure, shortened: as §1

Row | Binder | SPOT peptide array binding signal intensity
18 | B1 | 634

target: ScSla1-D1-D2; test: as above
Procedure, shortened: as §1

Row | Binder | SPOT peptide array binding signal intensity
19 | B1 | 653

target: ScSla1-D3; test: as above
Procedure, shortened: as §1

Row | Binder | SPOT peptide array binding signal intensity
20 | B1 | 270

target: SpAbp1-D1; test: as above
Procedure, shortened: as §1

Row | Binder | SPOT peptide array binding signal intensity
21 | B1 | 177

target: SpBbc1; test: as above
Procedure, shortened: as §1

Row | Binder | SPOT peptide array binding signal intensity
22 | B1 | 6.75

target: SpBzz1-D1; test: as above
Procedure, shortened: as §1

Row | Binder | SPOT peptide array binding signal intensity
23 | B1 | 1270

target: SpBzz1-D2; test: as above
Procedure, shortened: as §1

Row | Binder | SPOT peptide array binding signal intensity
24 | B1 | 79.2

target: SpCyk3; test: as above
Procedure, shortened: as §1

Row | Binder | SPOT peptide array binding signal intensity
25 | B1 | 9

target: SpHof1; test: as above
Procedure, shortened: as §1

Row | Binder | SPOT peptide array binding signal intensity
26 | B1 | 19.5

target: SpHof1-2; test: as above
Procedure, shortened: as §1

Row | Binder | SPOT peptide array binding signal intensity
27 | B1 | 27

target: SpHof1-3; test: as above
Procedure, shortened: as §1

Row | Binder | SPOT peptide array binding signal intensity
28 | B1 | 139

target: SpHse1; test: as above
Procedure, shortened: as §1

Row | Binder | SPOT peptide array binding signal intensity
29 | B1 | 70

target: SpLsb1; test: as above
Procedure, shortened: as §1

Row | Binder | SPOT peptide array binding signal intensity
30 | B1 | 9.75

target: SpLsb4; test: as above
Procedure, shortened: as §1

Row | Binder | SPOT peptide array binding signal intensity
31 | B1 | 1060

target: SpMyo1; test: as above
Procedure, shortened: as §1

Row | Binder | SPOT peptide array binding signal intensity
32 | B1 | 224

target: SpNbp2; test: as above
Procedure, shortened: as §1

Row | Binder | SPOT peptide array binding signal intensity
33 | B1 | 146

target: SpPex13; test: as above
Procedure, shortened: as §1

Row | Binder | SPOT peptide array binding signal intensity
34 | B1 | 17

target: SpRvs167; test: as above
Procedure, shortened: as §1

Row | Binder | SPOT peptide array binding signal intensity
35 | B1 | 92.3

target: SpSla1-D1-D2; test: as above
Procedure, shortened: as §1

Row | Binder | SPOT peptide array binding signal intensity
36 | B1 | 17

target: SpSla1-D3; test: as above
Procedure, shortened: as §1

Row | Binder | SPOT peptide array binding signal intensity
37 | B1 | 138

— the supplement of paper PMC4466140
